# The list is not random: actives were taken first. Their share in the collection is about 7.4%.
# YB-1 expr inh – YB-1 expression inhibition | U2OS, qRT-PCR YB-1 vs CDIP delta delta Cp, 16 h; active compounds read high; zero = DMSO, each unit about twofold | delta delta Cp (YB-1 minus CDIP) (no concentration beside the values) | 30,000 compounds, 0.37% hits | AID 434959;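 active means delta delta Cp rounded down to an integer at or above 3, about 3 SD of DMSO wells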;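 further: higher means less YB-1 transcript or more CDIP transcript relative to DMSO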
# Hedgehog inh – blocks Sonic Hedgehog signaling | Shh-LIGHT2 Gli-luciferase reporter, 30 h | inhibition, % (test concentration not listed) | 22,000 compounds, 2.1% hits | AID 2313;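 active means mean inhibition across valid replicates above about 65%, limit read from the data; inconclusive means mean under the limit, yet half or more replicates past it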;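 further: pathway switched on by Shh-conditioned medium diluted 1 in 25 in low serum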
# PD-1 reversal – activators reversing PD-1 mediated T-cell inhibition; primary human CD4 T cells, PD-L1 beads, CellTiter-Glo 96 h; activation, % (concentration not given with the values); 29,000 tested, under 10 active; AID 2316; call rule not given here
# NOMO-1 viab – STK33 inhibitor candidate reducing NOMO-1 cell viability; NOMO-1 AML viability, CellTiter-Glo luminescence, 72 h; 37,000 compounds, 7.5% hits; inhibition, % (test concentration not listed); in the data active means inhibition above about 80%; inconclusive means no clear call, values can overlap the other calls
# MITF inhib – blocks MITF activity | TRPM1 promoter luciferase, luminescence, 24 h | inhibition, % (test concentration not listed) | 37,000 compounds, 0.28% hits | AID 2240; in the data active means inhibition above about 85%; inconclusive means no clear call, values can overlap the other calls; inactive means below about 68%;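 further: human melanocyte line stably carrying TRPM1 promoter luciferase reporter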
# Numbers stand for hits; – = inactive; ? = inconclusive; · = not tested or not shown.
SMILES,YB-1 expr inh,Hedgehog inh,PD-1 reversal,NOMO-1 viab,MITF inhib
CN/C(=C/[N+](=O)[O-])NCCSCc1csc(CN(C)C)n1,3.8,–,–,–,–
C[C@@H]1CN([C@H](C)CO)C(=O)Cc2cc(NC(=O)Nc3ccc4c(c3)OCO4)ccc2O[C@@H]1CN(C)Cc1ccncc1,–,·,–,–,–
C[C@H]1CN([C@@H](C)CO)C(=O)c2cc(NC(=O)Nc3cccc4ccccc34)ccc2O[C@@H]1CN(C)Cc1ccncc1,–,·,–,–,–
C[C@@H]1CCCCO[C@@H](CN(C)CC2CC2)[C@@H](C)CN([C@H](C)CO)C(=O)c2cc(NC(=O)Nc3ccc(C(F)(F)F)cc3)ccc2O1,–,–,–,118.9,–
CCOC(=O)c1c(NC(=S)Nc2ccsc2C(=O)OC)sc(C)c1-c1ccccc1,·,·,–,–,–
Cc1ccc(NC(=O)CN(c2cc(Cl)c(Cl)cc2Cl)S(C)(=O)=O)cc1Cl,·,·,–,84,–
C[C@H](CO)N1C[C@H](C)[C@@H](CN(C)C(=O)Nc2ccc3c(c2)OCO3)Oc2c(NC(=O)C3CC3)cccc2C1=O,–,–,·,–,–
COc1ccc(CN(C)C[C@H]2Oc3ccc(NC(=O)Cc4cn(C)c5ccccc45)cc3C(=O)N([C@H](C)CO)C[C@@H]2C)cc1,–,–,·,–,–
C[C@@H]1CCCCO[C@@H](CN(C)Cc2ccc(C(F)(F)F)cc2)[C@@H](C)CN([C@H](C)CO)C(=O)c2cc(NC(=O)CCCCCC(=O)Nc3ccccc3N)ccc2O1,–,·,–,125.5,–
COC(=O)c1ccc([C@H]2C(C#N)=C(N)C(C#N)(C#N)C3=CCC(C(C)(C)C)C[C@@H]32)cc1 (some centres undefined),–,84,–,116,–
O=C(COc1ccccc1[N+](=O)[O-])Nc1cccc(Cl)c1N1CCOCC1,·,·,–,83,–
C[C@@H]1CN([C@H](C)CO)C(=O)c2cccc(NC(=O)Nc3ccc(F)cc3)c2O[C@@H]1CN(C)Cc1ccccc1,–,–,–,–,–
Cc1ccc(S(=O)(=O)Nc2ccc3c(c2)CC(=O)N([C@H](C)CO)C[C@H](C)[C@H](CN(C)Cc2ccc(-c4ccccc4)cc2)O3)cc1,–,·,·,84,–
C[C@H](CO)N1C[C@H](C)[C@H](CN(C)Cc2ccc(Cl)c(Cl)c2)Oc2ccc(NS(=O)(=O)c3ccccc3)cc2CC1=O,–,–,–,–,–
C[C@@H]1CN([C@@H](C)CO)C(=O)Cc2cc(NC(=O)Nc3ccc(C(F)(F)F)cc3)ccc2O[C@@H]1CN(C)Cc1ccncc1,–,–,–,116,–
O=c1c(C=Nc2ccccc2)c(Nc2ccccc2)[nH]n1-c1ccccc1,–,–,–,102.1,–
CCOc1ccccc1-c1nnc(SCC(=O)Nc2ccc(I)cc2)o1,·,·,–,119.3,–
Cc1cc(Cl)ccc1NC(=O)COc1ccc(C(=O)Nc2ccc(F)cc2)cc1,·,·,–,–,–
CNS(=O)(=O)c1cc(-c2nnc(Nc3cccc(O)c3)c3ccccc23)ccc1C,·,·,·,–,–
C[C@H]1CN([C@@H](C)CO)C(=O)c2cc(NC(=O)Nc3cccc4ccccc34)ccc2O[C@H]1CN(C)C(=O)NC1CCCCC1,–,·,–,–,–
C[C@@H]1CN([C@H](C)CO)C(=O)c2cccc(NC(=O)Nc3ccc(F)cc3)c2O[C@H]1CN(C)Cc1ccccc1,–,–,–,99.5,–
CC(C)c1ccc(N2C=Nc3ccc(C(C)C)cc3C2)cc1,–,–,–,114.6,–
CC(=O)Nc1ccc(NC(=O)c2cccc(C(=O)OC(C)C)n2)cc1,–,·,–,106.8,–
COc1ccc(NC(=O)Nc2cccc3c2O[C@H](CN(C)Cc2ccc(C(=O)Nc4ccccc4N)cc2)[C@H](C)CN([C@H](C)CO)C3=O)cc1,–,·,–,140,–
COc1cccc(NC(=O)CSc2nnc(-c3ccc(Cl)cc3)n2-c2cccc(C)c2)c1,·,·,–,122.9,?
SMILES,YB-1 expr inh,Hedgehog inh,PD-1 reversal,NOMO-1 viab,MITF inhib
C[C@@H]1CN([C@H](C)CO)C(=O)c2cccc(NC(=O)Nc3cccc4ccccc34)c2O[C@@H]1CN(C)Cc1ccc(C(F)(F)F)cc1,–,–,–,98,–
C[C@@H]1CN([C@@H](C)CO)C(=O)Cc2cc(NS(=O)(=O)c3ccccc3)ccc2O[C@@H]1CN(C)Cc1ccc(C(F)(F)F)cc1,–,–,·,–,–
C[C@H]1CN([C@@H](C)CO)C(=O)c2cc(NC(=O)C3CCCCC3)ccc2O[C@@H]1CN(C)Cc1ccc(Oc2ccccc2)cc1,–,·,–,–,–
Cc1noc(C)c1NC(=O)N(C)C[C@@H]1Oc2ccc(NS(C)(=O)=O)cc2CC(=O)N([C@H](C)CO)C[C@H]1C,–,–,–,–,–
COC(=O)C[C@H]1[C@]2(C)C3=C(C)[C@H](c4ccoc4)C[C@H]3O[C@@H]2[C@H](OC(C)=O)C2[C@](C)(C(=O)OC)C=CC(=O)[C@@]21C (some centres undefined),–,–,–,–,–
COc1ccc(CN(C)C[C@@H]2Oc3ccc(NC(=O)Nc4ccc(C(F)(F)F)cc4)cc3C(=O)N([C@@H](C)CO)C[C@H]2C)cc1,–,–,·,117,–
C[C@@H]1CCCCO[C@@H](CN(C)Cc2ccc(C(=O)Nc3ccccc3N)cc2)[C@@H](C)CN([C@H](C)CO)C(=O)c2cc(NC(=O)Cc3ccccc3)ccc2O1,–,·,–,127.0,–
C[C@@H]1CN([C@H](C)CO)C(=O)Cc2cc(NC(=O)CCC(F)(F)F)ccc2O[C@@H]1CN(C)S(=O)(=O)c1ccccc1,–,–,–,–,–
C[C@@H]1CN([C@H](C)CO)C(=O)c2cc(NC(=O)NC3CCCCC3)ccc2O[C@H]1CN(C)Cc1ccc(-c2ccccc2)cc1,–,–,–,?,–
COc1ccc(CN(C)C[C@@H]2Oc3ccc(NC(=O)Cc4ccccc4)cc3C(=O)N([C@H](C)CO)C[C@H]2C)cc1,–,–,–,–,–
C[C@H]1CN([C@@H](C)CO)C(=O)Cc2cc(NC(=O)Cc3cn(C)c4ccccc34)ccc2O[C@H]1CN(C)Cc1ccc2c(c1)OCO2,–,–,–,–,–
C[C@@H]1CCOC(=O)C=CC=CC(=O)O[C@@H]2C[C@H]3O[C@@H]4C=C(C(=O)O)CC[C@]4(COC(=O)[C@H]1O)[C@]2(C)[C@]31CO1,–,–,–,121,–
O=C(CC1(O)C(=O)N(CCc2ccccc2)c2ccc(Br)cc21)c1ccncc1 (centres undefined),·,·,·,114,–
CC(C)NC(=O)Nc1ccc2c(c1)C(=O)N([C@H](C)CO)C[C@H](C)[C@H](CN(C)Cc1ccc(C(=O)Nc3ccccc3N)cc1)OCCCC[C@@H](C)O2,–,·,–,–,–
C[C@@H]1CN([C@@H](C)CO)C(=O)Cc2cc(NC(=O)NC3CCCCC3)ccc2O[C@@H]1CN(C)Cc1ccc(Cl)c(Cl)c1,–,–,·,111,–
Cc1ccc(S(=O)(=O)Nc2ccc3c(c2)C(=O)N([C@H](C)CO)C[C@H](C)[C@@H](CN(C)C(=O)Nc2ccc(C(F)(F)F)cc2)OCCCC[C@@H](C)O3)cc1,–,–,·,–,–
CC1CCc2sc(NC(=O)C(Cc3ccccc3)Cc3ccccc3)c(C#N)c2C1 (centres undefined),–,–,–,–,–
C[C@H]1CN([C@@H](C)CO)C(=O)c2cc(NC(=O)Nc3cccc4ccccc34)ccc2O[C@H]1CN(C)Cc1ccc2c(c1)OCO2,–,–,–,97,–
NC(=O)CN1C(=O)C(O)(CC(=O)c2ccncc2)c2ccccc21 (centres undefined),·,·,–,–,–
C[C@H]1CN([C@@H](C)CO)C(=O)c2cc(NC(=O)Nc3ccccc3)ccc2O[C@@H]1CN(C)C(=O)Nc1ccc(C(F)(F)F)cc1,–,–,–,–,–
C[C@@H]1CN([C@H](C)CO)C(=O)c2cc(NC(=O)Nc3ccc(F)cc3)ccc2O[C@H]1CN(C)Cc1ccc(Cl)c(Cl)c1,–,–,–,–,–

# Assay outcomes: PubChem BioAssay, Broad Institute
